# Screens deposited in PubChem BioAssay by National Center for Advancing Translational Sciences (NCATS).
# HTT cytoprotect – Huntington cell model cytoprotection by ATP luminescence; PC12 HTT-Q103 induced, cytoprotection, ATP luminescence, 40 h; Potency, µM (titrated, usually from 56.4 µM), inactives show cytoprotection (ATP increase), hits mostly activators; hit rate 0.14% among 230,000; AID 1471; also: % of control where 0% means no effect; nearly all actives have a fitted effect of over 45% in size
#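 Rat PC12, Q103 Htt exon1-GFP fusion, ecdysone promoter; tebufenozide inducer 100 nM final; compound titration; qHTS, 1500 cells/well; ATPlite luminescent read.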
# Epigenetic reg – derepresses silenced GFP reporter in murine cells; murine LDR cells, GFP reporter derepression, 30 h; Potency, µM (series often up to 53.9 µM), for inactives: top-dose GFP activation, hits mostly activators; hit rate 0.2% among 280,000; also: % of control where 0% means no effect; nearly all actives have a fitted effect of over 60% in size
#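 Murine LDR cells carrying a silenced, genomically integrated CMV-driven GFP reporter were exposed to compound for 30 hours at 37 C. After PBS washes, GFP-positive cells (20–120 um objects) were counted by laser-scanning microplate cytometry.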
# Apoferritin bind – candidate novel general anesthetic via apoferritin binding; Potency, µM (titrated, usually from 77.5 µM), without a hit: at the top dose activity change, negative = displacement, hits mostly inhibitors; hit rate 0.074% among 350,000; apoferritin/1-aminoanthracene competitive binding, fluorescence; P02791; AID 485281; also: % is scaled to controls: 0 for no effect and ±100 for the full control effect; nearly all actives have a fitted effect of over 20% in size
# Target sequence (P02791 2-175 limits assumed): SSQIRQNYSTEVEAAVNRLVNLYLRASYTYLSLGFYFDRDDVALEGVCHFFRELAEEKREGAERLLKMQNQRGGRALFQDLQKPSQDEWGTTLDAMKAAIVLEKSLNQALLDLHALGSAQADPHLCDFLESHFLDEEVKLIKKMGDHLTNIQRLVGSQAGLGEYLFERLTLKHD
#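 Steps: apoferritin (10 uM) was premixed with half-saturated 1-AMA in PBS, compounds were pin-transferred, plates stood 10 min at room temperature, fluorescence was read at 380/535 nm, and curves were fitted with a Hill equation.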
# TSG101-PTAP inh – blocks PTAP/TSG101 interaction to inhibit HIV-1 budding. Potency, µM (top dose mostly 115 µM), for the others: at the highest dose activity change, negative = inhibition, hits mostly inhibitors. AID 493005. 340,000 tested, under 10 active. Q99816. Fluorescence polarization, FITC-PTAP peptide / Tsg101 binding; active = well fitted inhibition curve with a large enough effect in the main read-out, with a control signal flat, not every such curve was filed as active; inconclusive = small, poorly fitted or top-dose-only effect, or effect the other way, or a change in a side signal; inactive = no such curve, though single readings can be large or run the other way; also: % of control where 0% means no effect
# Target sequence (Q99816 whole entry, looked up): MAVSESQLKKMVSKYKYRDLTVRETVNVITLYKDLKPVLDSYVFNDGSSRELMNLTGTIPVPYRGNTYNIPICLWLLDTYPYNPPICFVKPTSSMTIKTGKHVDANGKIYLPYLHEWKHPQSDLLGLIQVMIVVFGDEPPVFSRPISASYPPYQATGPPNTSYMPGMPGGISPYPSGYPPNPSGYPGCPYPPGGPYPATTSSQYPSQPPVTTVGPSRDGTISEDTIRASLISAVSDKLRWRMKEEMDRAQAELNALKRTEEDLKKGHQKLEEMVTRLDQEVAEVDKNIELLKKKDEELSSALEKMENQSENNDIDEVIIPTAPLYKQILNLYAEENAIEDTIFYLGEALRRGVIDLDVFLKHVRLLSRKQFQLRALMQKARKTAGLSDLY
#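 Compounds were pin-transferred onto Tsg101 binding domain (10 uM final) in HEPES pH 7.5 buffer, then FITC-PTAP peptide was added at 50 nM final. After 20 min at RT, polarization reported peptide displacement across a qHTS concentration series.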
# HTT aggregate – reduces HttQ103-GFP aggregates in PC12 cells; PC12 HttQ103-GFP aggregates, Acumen cytometry, 40 h; Potency, µM (titrated, usually from 46.1 µM), for the others: at the top dose activity change, negative = inhibition, usual class: inhibitors; hit rate 1.1% among 220,000; also: % is scaled to controls: 0 for no effect and ±100 for the full control effect; nearly all actives have a fitted effect of over 60% in size
#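 PC12/HTTQ103-GFP, ecdysone-inducible; teb 100 nM; cpd qHTS titration; GFP aggregates read on laser cytometer, Ex 488/Em 500-530 nm.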
# PINK1 expr mod – PINK1 expression modulation. PINK1 immunofluorescence, high-content cytometry, 24 h. hit rate 0.2% among 410,000. Potency, µM (top dose mostly 76.6 µM), without a hit: at the highest dose activation (PINK1 increase), usual class: activators; active = well fitted activation curve with a large enough effect; inconclusive = small, poorly fitted or top-dose-only effect; cell line not stated here; also: % of control where 0% means no effect; nearly all actives have a fitted effect of over 65% in size
#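 Measures PINK1 amount and localization on or inside mitochondria by immunofluorescence. Stable cells get compounds at 5 concentrations for 24 hours before fixation and staining; CCCP controls included.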
# * marks the source's active call; other numbers are inactive results; u = inconclusive; x = no result given; [ ] = remark or other dose. The full list was thinned out, with hits kept by preference. Unless noted, calls follow the shape of the dose curve; as a rule, active = well fitted curve in the direction sought with a large enough effect; inconclusive = small, poorly fitted or top-dose-only effect, or another doubt; inactive = no such curve, though single readings can be large; an effect the other way counts as inactive or inconclusive. Potency is read from the fitted curve at half-maximal effect.
SMILES,HTT cytoprotect,Epigenetic reg,Apoferritin bind,TSG101-PTAP inh,HTT aggregate,PINK1 expr mod
CCOC(=O)C1CCCN(C(=O)C2CCN(C(=O)Nc3ccccc3)CC2)C1 (centres undefined),x,x,x,-1%,x,2%
CCCCN(CC)C(=O)CSc1nc2n[nH]c(C)c2c(=N)n1-c1ccc(CC)cc1,x,0%,-9%,x,x,2%
CCN(CC)S(=O)(=O)c1ccc(NC(=O)Nc2cccc(C(F)(F)F)c2)cc1,-63%,-6%,-9%,-1%,16µM*,u
CCc1cc2c(=O)c(-c3cscn3)coc2c(CN(C)C)c1O,-37%[10 µM],0%,78%,1%,11µM*,4%
CCOC(=O)c1ccc(CNc2ncnc3nc[nH]c23)cc1,x,x,x,x,x,2%
Cc1cc(/C=C2/SC(=S)N(c3ccc([N+](=O)[O-])cc3)C2=O)c(C)n1-c1cccnc1,x,-5%,-8%,-10%,4µM*,2%
Cc1cnc(C(=O)OCC(=O)NC23CC4CC(CC(C4)C2)C3)cn1,-7%,4%,10µM*,-7%,10%,5%[38.3 µM]
Cc1ccc2c(c1)c(/C=C/c1cc[n+](C)cc1)c(C)n2C,x,x,-17%,u,x,u
COc1cc(-c2nnc(NC(=O)c3ccc(S(=O)(=O)N4CCOCC4)cc3)o2)cc(OC)c1OC,-8%,9%,-4%,x,14%,x
Cc1ccc(-c2ccc(=O)n(Cc3c(F)cccc3Cl)n2)cc1,x,x,0%,-2%,x,7%
COCCC(=O)NCC1Cc2cc(Cl)cc(-c3ccc4[nH]ccc4c3)c2O1 (centres undefined),x,x,x,x,x,2%
O=S(=O)(Nc1nc2c(s1)CCCC2)c1ccc2ccccc2c1,14%,0%,-14%,-3%,11µM*,0%
Cc1ccc2c(c1)[nH]c1c(N3CCN(Cc4ccccc4)CC3)ncnc12,-85%[0.074 µM],4%,-10%,-3%,7.1µM*,x
O=C(Nc1ccccc1)c1nnsc1S(=O)c1ccc(Cl)cc1 (centres undefined),-102%,-1%,u,0%,u,-4%
O=C(NNC(=O)c1c(O)c2ccccc2[nH]c1=O)c1ccccc1,x,x,-4%,-4%,x,22%
CN(C)C(=O)c1ccc(-c2cncnc2-n2ccnc2)cc1,-7%,x,x,x,x,1%
COc1cc(OC)c(OC)cc1CN1CCCC(c2nc(C)ncc2-c2ccc(F)cc2)C1 (centres undefined),x,x,x,x,x,1%
CN(C)C(=O)c1ccc(NC(=O)c2cncc(Br)c2)cc1,20%[10 µM],-1%,-5%,-9%,16µM*,-1%
CN(C)c1ccc(-c2ccc3ncnc(-n4ccnc4)c3c2)cc1,3.2µM*,x,x,x,x,-1%
COCC(=O)Nc1cc(C(=O)N2CC3CCC2C3)c2c(c1)nc(-c1ccncc1)n2C (centres undefined),x,x,x,x,x,-1%
COC(=O)[C@@H]1CCCN1Cc1ccc2c(c1)CN(Cc1cccc(Cl)c1)CCO2,x,x,x,x,x,0%
CCc1ccccc1NC(=O)Cn1ccn(-c2cc(C)cc(C)c2)c(=O)c1=O,x,0%,10%,x,x,-1%
Cc1ccc(C(=O)CC2(O)C(=O)N(Cc3ccc4c(c3)OCO4)c3ccccc32)cc1 (centres undefined),-6%,-4%,14µM*,-5%,22%,0%
c1csc(CCNc2ncnc3sc4c(c23)CCC4)c1,-6%,-6%,-8%,-5%,7.9µM*,1%
CC(=O)N(c1ccc(Cl)cc1)C1SC(=O)N(c2ccccc2)C1=O (centres undefined),x,x,x,x,x,3%
SMILES,HTT cytoprotect,Epigenetic reg,Apoferritin bind,TSG101-PTAP inh,HTT aggregate,PINK1 expr mod
O=S(=O)(NC1CC1)c1ccc(S(=O)(=O)N2CCCC(c3nc(-c4cccnc4)no3)C2)cc1 (centres undefined),-6%[10 µM],5%,-4%,1%,11µM*,6%
CSc1ccc(/C=C2\C=C(C(O)c3ccc(SC)cc3)c3ccccc32)cc1 (centres undefined),x,x,x,x,x,1%
O=C(Nc1cccc(Cl)c1)OCc1cnc(Cl)s1,-2%,-1%,10µM*,-7%,-4%,9%
COc1cc(=O)n2c(c1C(=O)NCc1ccsc1)CCN(Cc1nc3ccccc3[nH]1)CC2,x,x,x,x,x,2%
Cc1ccc(NC(=O)/C(C#N)=C/c2ccc(C)s2)c(C)c1,-7%,3.2µM*,-6%,u,12%[9.22 µM],12%
Cc1ccc(C2NS(=O)(=O)N=C2N)cc1 (centres undefined),8%,-1%,-10%,-6%,4%,4%
O=C(Cn1c2c(sc1=O)C1c3ccccc3OCC1CS2)Nc1ccc(Cl)c(Cl)c1 (centres undefined),4%[10 µM],9%,-6%,-11%,2.8µM*,1%
CCC1CN(CCNC(=O)c2cscn2)Cc2cc(OC)ccc2O1 (centres undefined),x,x,x,x,x,-1%
N#Cc1cc(NC(=O)c2ccc(F)cc2)c(=O)n2c1[nH]c1ccccc12,-162%,-1%,-2%,x,14µM*,x
COc1ccc(CCNC(=O)C2CCN(S(C)(=O)=O)CC2)cc1OC,5%[10 µM],-3%,0%,-7%,-20%,0%[38.3 µM]
O=C([C@@H]1C[C@@H](Sc2nc3ccccc3[nH]2)CN1Cc1c(F)cccc1F)N1CCOCC1,x,x,x,x,x,0%
COc1ccc(S(=O)(=O)N2CCN(c3ccccc3F)CC2)cc1-c1noc(C)n1,x,1.1µM*,6%,x,x,0%
COc1ccc(C(=O)NCc2ccc3c(c2)CCN3C(=O)c2ccc(C)cc2)cc1,x,0%,0%,x,x,2%
CC1(C)N=C(SCC(=O)Nc2ccccc2)C(c2ccc(Cl)cc2)=N1,18µM*,2%,u,-1%,21%,2%
Nc1ccc(Nc2ccccc2)c(Cl)c1,-18%,-1%,7.9µM*,-2%,u,-1%[38.3 µM]
CC1Cc2ccccc2N1C(=O)CSc1ncccc1C(=O)O (centres undefined),-7%[10 µM],-1%,u,2%,10%,x
COc1cccc(Nc2ncc3nc(-c4cn(C)c5ccccc45)c(=O)n(C[C@H]4CCCO4)c3n2)c1,u,x,x,x,x,2.5µM*
O=C(Nc1ccc2nc(SCC(=O)N3CCCc4ccccc43)sc2c1)c1ccccc1,x,3%,4%,x,x,0%
COc1ccc(C(=O)CSc2nnc(Cn3cnc4ccccc43)o2)cc1,-12%[10 µM],-1%,u,-3%,10µM*,1%
Cc1ccccc1-c1ccc2ncnc(-n3ccnc3)c2c1,1µM*,x,x,x,x,-1%
